# According to PubChem BioAssay AID1053127 (Broad Institute, 2014):
# Potency and affinity values are given separately. A number with no mark means an inactive call.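 How the source made its calls: active means compounds whose fitted curve of lowered CTGF expression reaches half effect within a set concentration limit; inconclusive means flat moderate drop in CTGF, or unreliable curve fit; inactive means the rest.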
# Assay: CTGF mRNA reduction under YAP1 overexpression, dose response, mechanism study for YAP1 pathway inhibitor project, DLD1 cells, RT-qPCR, cherry-pick (AID 1053127)
# Settings: DLD1 YAP1-overexpressing, 24 h; series mostly up to 26 µM; CTGF fold change (delta-delta-Ct), lower = inhibition: at the top concentration
row,SMILES,"CTGF fold change (delta-delta-Ct), lower = inhibition"
1,COc1cccc(-c2ccc([C@H]3[C@@H](CO)N4CCCCN(C(=O)Cc5ccncc5)C[C@H]34)cc2)c1,1.65 unspecified
2,O=C(Cc1ccncc1)N1CCCCN2[C@@H](CO)[C@H](c3ccc(C#Cc4ccccc4F)cc3)[C@@H]2C1,0.964 unspecified
3,COc1cccc(-c2ccc([C@@H]3[C@H](CO)N4CCCCN(C(=O)Cc5ccncc5)C[C@@H]34)cc2)c1,0.988 unspecified
4,COc1cccc(-c2ccc([C@@H]3[C@@H](CO)N4CCCCN(C(=O)Cc5ccncc5)C[C@H]34)cc2)c1,1.2 unspecified
5,O=C(Cc1ccncc1)N1CCCCN2[C@H](CO)[C@H](c3ccc(C#Cc4ccccc4F)cc3)[C@H]2C1,1.12 unspecified
6,COc1cccc(-c2ccc([C@@H]3[C@H]4CN(C(=O)Cc5ccncc5)CCCCN4[C@H]3CO)cc2)c1,1.96 unspecified
7,COc1cccc(-c2ccc([C@H]3[C@@H](CO)N4CCCCN(C(=O)Cc5ccncc5)C[C@@H]34)cc2)c1,1.26 unspecified
8,COc1cccc(-c2ccc([C@H]3[C@H](CO)N4CCCCN(C(=O)Cc5ccncc5)C[C@@H]34)cc2)c1,1.02 unspecified
9,O=C(Cc1ccncc1)N1CCCCN2[C@H](C1)[C@@H](c1ccc(C#Cc3ccccc3F)cc1)[C@@H]2CO,1.19 unspecified
10,O=C(Cc1ccncc1)N1CCCCN2[C@@H](CO)[C@@H](c3ccc(C#Cc4ccccc4F)cc3)[C@@H]2C1,0.849 unspecified [at 23.5 µM]
